Experimental data from PubChem BioAssay AID1376 (SRMLSC, 2008).
Screen size: about 220,000 compounds; about 530 (0.24%) were called active. Cut-off read from the data, not from the text of the source: active = inhibition above about 13%; inconclusive = no clear call, values can overlap the other calls; inactive = below that. Shown is part of a subset that was picked to be rich in actives. Results with a measured potency or affinity are listed apart.

Target: Bifunctional protein GlmU (Mycobacterium tuberculosis (strain ATCC 25618 / H37Rv)) (UniProt P9WMN3)
Experiment: inhibition of mycobacterial GlmU enzyme – biochemical, glucosamine-1-phosphate acetyltransferase (AID 1376);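 note: 0% = complete reaction with vehicle and 100% = reaction without substrate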
Conditions: M. tuberculosis GlmU acetyltransferase enzyme assay; hits give high values;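 tested at 30 µM in the primary screen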

Bifunctional protein GlmU (Mycobacterium tuberculosis (strain ATCC 25618 / H37Rv)), sequence (P9WMN3 whole entry, looked up): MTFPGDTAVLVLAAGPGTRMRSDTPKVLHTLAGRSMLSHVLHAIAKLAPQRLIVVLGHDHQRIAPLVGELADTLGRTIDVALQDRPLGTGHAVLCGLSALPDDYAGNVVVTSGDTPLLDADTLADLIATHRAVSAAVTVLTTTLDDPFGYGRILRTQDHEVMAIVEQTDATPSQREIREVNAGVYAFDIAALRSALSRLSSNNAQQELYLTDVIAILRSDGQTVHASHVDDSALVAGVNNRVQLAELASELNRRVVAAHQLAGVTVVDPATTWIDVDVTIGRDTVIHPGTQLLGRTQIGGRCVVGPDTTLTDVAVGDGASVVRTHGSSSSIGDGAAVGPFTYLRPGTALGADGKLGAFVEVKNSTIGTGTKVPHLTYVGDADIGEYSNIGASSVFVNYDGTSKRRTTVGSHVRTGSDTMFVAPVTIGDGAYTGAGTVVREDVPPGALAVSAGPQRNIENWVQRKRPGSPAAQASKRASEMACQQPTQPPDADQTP

Row | Structure (SMILES) | inhibition
1 | COc1ccc(OCCC(=O)OCC(=O)NCCC2=CCCCC2)cc1 | -0.76% (inactive)
2 | COc1cc(NS(=O)(=O)c2ccc(Nc3nc(-c4ccccn4)cs3)cc2)nc(OC)n1 | -0.88% (inactive)
3 | CCCNC(=O)Nc1ccsc1C(=O)OC | -1.89% (inactive)
4 | OCCN1CCN(CC(O)C(F)(F)F)CC1 (stereo not given) | 0.82% (inactive)
5 | O=C(O)c1c2c(nc3ccccc13)/C(=C/c1ccc(O)cc1)CCC2 | -1.41% (inactive)
6 | Cn1c(Cc2ccc3c(c2)OCO3)nnc1SCC(=O)N1CCc2ccccc2C1 | 1.71% (inactive)
7 | Cc1cc(Br)ccc1SCC(=O)OCC(=O)Nc1ncc(C(F)(F)F)cc1Cl | 1.65% (inactive)
8 | O=S(=O)(N1CCOCC1)n1cnc2ccccc21 | 3.88% (inactive)
9 | Cc1noc(NS(=O)(=O)c2ccc(N/C=C\C(=O)c3cccs3)cc2)c1C | 13.3% (active)
10 | CCOC(=O)c1ccc(N2N=C(C)/C(=C/C=C/c3ccco3)C2=O)cc1 | 3.89% (inactive)
11 | O=C(c1cc2cc(Cl)cc(Cl)c2oc1=O)N1CCOCC1 | -1.07% (inactive)
12 | O=[n+]1c2c(n([O-])c3c1CCC3)CCCC2 | -2.34% (inactive)
13 | CCn1c(CSc2nc3ccccc3s2)nnc1SCC(=O)c1ccc(O)c(O)c1 | 5.09% (inactive)
14 | CN(C)C(=S)NC(C)(C)C | 1.31% (inactive)
15 | Cc1cccc(CN2C(=O)c3ccccc3Sc3ccc(C(=O)O)cc32)c1 | 14.3% (active)
16 | Cc1c(C(=O)NCc2cccnc2)sc2ncn(CC(=O)N3CCCCC3C)c(=O)c12 (stereo not given) | -7.32% (inactive)
17 | Cc1nc(NC(=O)COc2ccccc2)sc1C(=O)Nc1ccccc1 | 6.13% (inactive)
18 | O=c1cc[nH]c2c(Cl)cccc12 | 17.7% (active)
19 | Cc1nn(Cc2c(F)cccc2Cl)c(C)c1NC(=O)C1CC1 | 1.68% (inactive)
20 | C/C=C(/C)C(=O)Nc1cccc(C2=NOC3(C2)C[C@@H](C(N)=O)N(C(=O)CC(c2ccccc2)c2ccccc2)C3)c1 (stereo not given in full) | 2.91% (inactive)
21 | COc1ccc(CN2C(=O)NC(=O)/C(=C\c3ccco3)C2=O)cc1 | 8.39% (inactive)
22 | Cc1cc(C)n2nc(C(=O)NCc3ccccc3)nc2n1 | -3.46% (inactive)

Row | Structure (SMILES) | inhibition
23 | CCOC(=O)C1=C(N)N(c2ccccc2)C(=O)C1 | 1.91% (inactive)
24 | COc1ccc(C(=O)Cc2ccc(OC)c(OC)c2)c(OC)c1 | 14.1% (active)
25 | N#C/C(=C/c1cccn1-c1cccc(C(=O)O)c1)c1ccc(Cl)cc1 | 7.87% (inactive)
26 | Cc1ccc(-n2nc3c(c2NC(=O)CCC2CCCCC2)CS(=O)C3)cc1 (stereo not given) | 4.09% (inactive)
27 | CCC(=O)OCCNc1cc(Sc2nccn2C)c2nonc2c1[N+](=O)[O-] | 12.7% (inactive)
28 | CCCSC1=N/C(=C\c2ccc([N+](=O)[O-])o2)C(=O)S1 | 21.6% (active)
29 | Cc1ccc(C)c(NC(=S)NNC(=O)c2csc3c2CCCC3)c1 | -4.85% (inactive)
30 | Cn1c(=O)n(C)c2cc(NC(=O)c3ccccc3[N+](=O)[O-])c(Br)cc21 | -4.22% (inactive)
31 | CC(C)CNC(=O)C1Nc2ccccc2C2C=CCC12 (stereo not given) | 0.47% (inactive)
32 | COc1cc(C(c2c(O)c3ccccc3oc2=O)c2c(C)n(C)n(-c3ccccc3)c2=O)ccc1O (stereo not given) | 22.1% (inactive)
33 | O=C(/C=C/c1ccco1)Nc1cccnc1Cl | 0.97% (inactive)
34 | COc1cc(/C=C(\C#N)c2nc3ccc(C)cc3[nH]2)c([N+](=O)[O-])cc1OC | 2.93% (inactive)
35 | CC(=O)Nc1ccc(C(=O)NNC(=O)c2cc([N+](=O)[O-])cc([N+](=O)[O-])c2)cc1 | 2.49% (inactive)
36 | CCN(CC)C(=O)c1ccc2c(c1)C1C(Cl)C(Sc3ccccc3[N+](=O)[O-])CC1C(C(=O)O)N2 (stereo not given) | -0.47% (inactive)
37 | Cc1ccc(N(CC(=O)N/N=C/c2cc(C)n(-c3ccccc3)c2C)S(C)(=O)=O)c(C)c1 | 1.57% (inactive)
38 | CC(C)C/C=C1\CCc2c([nH]c3ccccc23)C1=O | -1.01% (inactive)
39 | COc1ccc(CNC(=O)c2cnn3c(C(F)F)cc(C)nc23)cc1 | 14.5% (active)
40 | CC(CO)Nc1nc(SCc2ccccc2)nc2sc3c(c12)CCC3 (stereo not given) | -17.2% (inactive)
41 | CC(=O)CSc1ccc(-c2nc3cc(C)c(C)cc3[nH]2)cn1 | 8.32% (inactive)
42 | Cc1cccc(-c2nc3c(c(SCC(N)=O)n2)CCCC3)c1 | 14.5% (active)
43 | Cc1ccc(C(=O)COC(=O)CNC(=O)C(c2ccccc2)c2ccccc2)cc1[N+](=O)[O-] | 30.6% (active)
44 | Cc1ccc(S(=O)(=O)N2CCCOC2CNC(=O)C(=O)NC2CCCCC2)cc1 (stereo not given) | -5.78% (inactive)

Row | Structure (SMILES) | inhibition
45 | N/C(=N\N=C\c1ccc(O)cc1O)N[N+](=O)[O-] | 1.33% (inactive)
46 | Cc1ccc(NC(=O)CN2C(=O)N/C(=C/c3cc(C)n(-c4cccc(C(=O)O)c4)c3C)C2=O)cc1 | 14.9% (active)
47 | O=C1NC(=O)N(c2ccc3c(c2)OCO3)C(=O)/C1=C\c1ccc(-c2ccccc2C(=O)O)o1 | 9.19% (inactive)
48 | Cc1ccc(N/C=C/C(=O)c2cccs2)cc1C | -3.05% (inactive)
49 | O=C(O)C(Cc1ccccc1)N1C(=O)/C(=C/c2ccccc2)SC1=S (stereo not given) | 7.96% (inactive)
50 | CCN1CCN(C(=O)NCc2ccccc2)CC1 | -0.69% (inactive)
51 | Cc1ccc(CN2C(=O)N/C(=C\c3cccn3-c3cccc(C(=O)O)c3)C2=O)cc1 | 7.01% (inactive)
52 | CCn1c(SCC(=O)N2CCc3ccccc32)nnc1-c1c[nH]c2ccccc12 | 6.94% (inactive)
53 | CC1CC(C)(C)NC(=S)N1CCCC(=O)Nc1ccc2c(c1)OCCO2 (stereo not given) | -3.18% (inactive)
54 | Cc1ccc2c(c1)sc1nc(=O)n(-c3cccc(Cl)c3)c(=O)n12 | 38.6% (active)
55 | CC(C)(Cc1ccc(O)cc1)NC(=O)CC(=O)N/N=C/c1ccc([N+](=O)[O-])cc1 | -2.21% (inactive)
56 | CN(C)c1ccc(-c2nc3ccccc3n2C)cc1 | 3.52% (inactive)
57 | CCCCn1c(SCC(=O)NCc2ccco2)nc2ccc(N3CCOCC3)cc2c1=O | 5.76% (inactive)
58 | O=C(/C=C/NNC(=O)c1ccccc1)c1ccc(Br)cc1 | -1.06% (inactive)
59 | COc1ccc(OCc2cccc(C(=O)O)c2)cc1 | -3.31% (inactive)
60 | CCN(CC)c1ccc(C=C2C(=O)OC3(CCCCC3)OC2=O)cc1 | -3.43% (inactive)
61 | O=C(CNc1cccc(C(F)(F)F)c1)N/N=C/c1cccc(Br)c1 | -0.17% (inactive)
62 | COc1cc(C(Nc2ccc(S(=O)(=O)NCC3CCCO3)cc2)C(=O)NC(C)(C)C)cc(OC)c1OC (stereo not given) | 13.6% (active)
63 | S=c1[nH]nc(-c2cccnc2)n1/N=C/C=C/c1ccco1 | 7.53% (inactive)
64 | O=c1cc(Cl)[nH]c(=O)n1CCNc1ncc(C(F)(F)F)cc1Cl | -0.65% (inactive)
65 | O=c1cc[nH]c2c(C(F)(F)F)cccc12 | 2.39% (inactive)
